# Screening data: PubChem BioAssay, National Center for Advancing Translational Sciences (NCATS)
# Sampled rows, rich in hits. Any-hit rate of the full collection: about 19%.
# IL-1B inflam inh: inhibitors of inflammasome signaling (IL-1 beta secretion); THP-1 LPS/ATP IL-1B secretion, AlphaLISA, 16 h; hits give low values; activity change, % at 57.5 µM; actives 4.7% (n = 360,000); in the data active means activity change below about -50%; inconclusive means mostly about -30% to -49%; further: on the % scale 0 is the no-effect control and ±100 the full control effect
#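 THP-1 cells pretreated 1 hr with compounds (up to 57.5 uM final), then stimulated with LPS (250 ng/mL final) plus ATP (1.25 mM final); secreted IL-1B measured by AlphaLISA after 16 hr, decreased signal indicating inhibition.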
# TGFb SMAD3 inh: blocks TGF-b signaling. HepG2 CAGA-GFP TGF-b/SMAD3 reporter, GFP fluorescence, 18 h; TGF-beta stimulated, 500 pg/mL final. actives 1.2% (n = 410,000). Potency, µM (top dose mostly 46.1 µM), inactives show top-dose activity, negative = inhibition, hits mostly inhibitors. AID 588855; further: potency means the concentration at half of the fitted maximal effect; on the % scale 0 is the no-effect control and ±100 the full control effect; nearly all actives have a fitted effect of over 65% in size
#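 HEPG2 CAGA-GFP cells (1000/well, DMEM with 1% FBS) were pre-incubated 2 h at 37 degrees C, given compound by pin tool, then stimulated with TGF-beta at 500 pg/mL final for 18 h before per-cell GFP fluorescence imaging.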
# HepG2 tox: counter-screen for TGF-b inhibitors: cytotoxicity in HepG2 cells. actives 0.76% (n = 410,000). HepG2 CAGA-GFP viability, ATP luminescence, 18 h. Potency, µM (titrated, usually from 46.1 µM), inactives show at the top dose activity change, negative = cytotoxicity, usual class: cytotoxic. AID 588856; further: potency means the concentration at half of the fitted maximal effect
#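 CellTiter-Glo luminescence gave cytotoxicity after 18 hours at 37 degrees C. The cells were HepG2 CAGA-GFP in 1% FBS DMEM, stimulated with 500 pg/mL TGF-beta after compound addition. %Activity was normalised to no-cell wells (complete cell-killing) and DMSO (no toxicity), and curves were fitted and classified.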
# DT40 TDP1 CPT: DT40-hTDP1 cell growth loss with CPT | Potency, µM (doses to about 46.2 µM), without a hit: top-dose activity change, negative = growth inhibition, most hits filed as inhibitors | actives 12% (n = 420,000) | chicken DT40 Tdp1-/-;hTDP1 cells + 20 nM CPT, ATP luminescence, 48 h | AID 686979; further: potency means the concentration at half of the fitted maximal effect; on the % scale 0 is the no-effect control and ±100 the full control effect; nearly all actives have a fitted effect of over 55% in size
#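 Chicken DT40 Tdp1-/- cells stably complemented with human TDP1 were seeded at 400 cells/well in medium containing 20 nM camptothecin, exposed to pin-transferred compounds, and grown at 37 °C for at least 48 hr. Viability was read as ATP luminescence.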
# TDP1 cell noCPT: qHTS for Inhibitors of human tyrosyl-DNA phosphodiesterase 1 (TDP1): qHTS in cells in absence of CPT. AID 686978, 2013. actives 15% (n = 420,000). DT40 Tdp1-/- hTDP1 cells, no CPT, ATP luminescence, 48 h. Potency, µM (highest dose often 46.2 µM), for inactives: at the highest dose activity change, negative = growth inhibition, most hits filed as inhibitors; further: potency means the concentration at half of the fitted maximal effect; on the % scale 0 is the no-effect control and ±100 the full control effect; nearly all actives have a fitted effect of over 55% in size
#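 Camptothecin absent (DMSO only). Human TDP1-complemented DT40 knockout cells, 400 cells/well, 37 °C for minimum 48 hr; ATP measured via CellTiter-Glo, 30 min dark incubation, luminescence.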
# TDP1 block: blocks human tyrosyl-DNA phosphodiesterase 1; recombinant TDP1, AlphaScreen DNA substrate cleavage; Potency, µM (titrated, usually from 130 µM), without a hit: at the highest dose activity change, negative = inhibition, actives largely listed as inhibitors; actives 0.28% (n = 350,000); further: potency means the concentration at half of the fitted maximal effect; on the % scale 0 is the no-effect control and ±100 the full control effect; nearly all actives have a fitted effect of over 40% in size
# Target sequence (Q9NUW8 whole entry, looked up): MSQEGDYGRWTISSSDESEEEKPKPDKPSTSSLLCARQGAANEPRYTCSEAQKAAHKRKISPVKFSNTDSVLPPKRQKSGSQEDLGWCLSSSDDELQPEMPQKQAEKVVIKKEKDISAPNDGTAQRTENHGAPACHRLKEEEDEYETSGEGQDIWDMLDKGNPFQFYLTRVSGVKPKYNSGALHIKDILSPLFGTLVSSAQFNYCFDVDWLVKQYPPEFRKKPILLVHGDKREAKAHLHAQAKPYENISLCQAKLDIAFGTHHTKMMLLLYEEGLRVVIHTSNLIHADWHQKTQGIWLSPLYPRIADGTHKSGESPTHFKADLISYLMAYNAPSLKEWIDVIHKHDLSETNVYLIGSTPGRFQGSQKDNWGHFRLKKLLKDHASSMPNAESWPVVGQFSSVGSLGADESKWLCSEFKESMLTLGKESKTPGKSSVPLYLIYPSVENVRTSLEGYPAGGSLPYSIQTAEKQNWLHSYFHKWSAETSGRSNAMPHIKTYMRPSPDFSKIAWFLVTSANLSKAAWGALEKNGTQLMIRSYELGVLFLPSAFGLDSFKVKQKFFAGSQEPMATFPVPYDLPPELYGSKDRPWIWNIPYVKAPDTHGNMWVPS
#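 Recombinant E. coli-expressed Tdp1 (1 nM) preincubated with compound 15 min at RT, then 5'-biotin/3'-phosphotyrosine-FITC DNA substrate (15 nM) added for 5 min. AlphaScreen beads (10 ug/ml) added, 10 min RT; tyrosine-FITC cleavage read as signal loss.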
# Starred values were filed as active, the others as inactive; ? = inconclusive; . = not tested or not shown; [ ] = remark or other dose. Unless noted, the call rests on the fitted dose curve; in most records, active means well fitted curve in the direction sought with a large enough effect; inconclusive means small, poorly fitted or top-dose-only effect, or another doubt; inactive means no such curve, though single readings can be large; an effect the other way counts as inactive or inconclusive.
SMILES,IL-1B inflam inh,TGFb SMAD3 inh,HepG2 tox,DT40 TDP1 CPT,TDP1 cell noCPT,TDP1 block
Cc1cc(C)n(-c2nc(SCCN3CCOCC3)c3c4c(sc3n2)CCCC4)n1,23.1,-13.9%,-16.3%,-31.9%,20.6µM*,.
O=C(CNS(=O)(=O)c1ccc(Cl)cc1)N1CCN(c2ccc(F)cc2)CC1,-7.5,-6.2%,-9.2%,?,?,2.8%
CC1CCN(CCCCOc2ccccc2[N+](=O)[O-])CC1,-61.8*,24.3%,10.1%,-36.6%,-12.9%,-4.0%
CC1(C(=O)Nc2ccc3[nH]ncc3c2)CCN1C(=O)C1(c2ccccc2)CC1 (stereo not drawn),-17.5,-6.0%,-30.4%,8.2µM*,-16.7%,.
Cc1ccc(NC(=O)COC(=O)c2oc3ccccc3c2C)cc1S(=O)(=O)N1CCOCC1,6.7,-11.0%,-10.6%,?,?,-9.5%
CSC1=C(C#N)C(=O)NC(c2ccccc2O)S1 (stereo not drawn),0.9,-0.7%,13.9%,-16.2%,-19.3%,.
COc1ccccc1/C=N/NC(=O)c1ccc2c(c1)OCO2,2.0,-3.5%,13.7%,-0.6%,0.8%,.
COc1ccc2c(c1)cc1c(=O)n(CC(=O)NCCc3ccccc3)nc(C)n12,.,-5.9%,8.0%,0.4%,-11.8%,3.9%
CCCCOC(=O)c1ccc(NC(=O)C(=O)CC(=O)c2ccc(OC)cc2)cc1,-4.1,-2.4%,-3.8%,16.4µM*,16.4µM*,.
C#CCOCCOCCOCCNc1nc(N2CCN(C(=O)CCCCCCCCCCNC(=O)[C@@H](CCSC)n3cc(CCO)nn3)CC2)nc(N2CCN(C(=O)CCCCCCCCCCNC(=O)[C@@H]([C@H](C)O)n3cc(C)nn3)CC2)n1,?,-12.7%,-15.8%,6.51µM*,9.2µM*,-1.1%
N[C@@H](C(=O)O)c1cc(O)ccc1Cl,.,.,.,2.37µM*,1.19µM*,13.2%[56.1 µM]
OC[C@H]1O[C@@H](n2cnc3c2NC=NC[C@H]3O)C[C@@H]1O,.,.,.,-13.3%,-16.6%,.
COc1ccc(OCCN(C)CC(=O)Nc2c(C)cccc2C)cc1,7.4,-0.2%,-24.0%,?,23.1µM*,.
C#CCn1c(=NC(=O)c2ccc(S(=O)(=O)N3CCCc4ccccc43)cc2)sc2cc(S(N)(=O)=O)ccc21,15.9,?,4.7%,13µM*,14.6µM*,5.5%
CCCN1CCN(C(=O)Cn2ncc3c4ccccc4n(Cc4cccc(Cl)c4)c3c2=O)CC1,.,-15.5%,-23.3%,13µM*,11.6µM*,7.6%
CCOC(=O)c1cnc(-c2ccccc2)nc1N1CC(C)OC(C)C1 (stereo not drawn),-23.6,0.3%,-3.7%,?,?,0.0%
COc1cccc(N2CCN(C(=O)CCS(=O)(=O)c3ccc4c(c3)CC(=O)N4C)CC2)c1,.,-22.9%,-10.7%,?,?,-5.3%
COC(=O)c1ccc(NC(=O)N(c2ccccc2)c2ccccc2)cc1,-4.4,-0.9%,2.2%,-3.2%,?,-6.7%
O=C(Nc1ccc(O)c2c(=O)cc(-c3ccccc3Cl)oc12)c1cccc(Cl)c1,30.3,-5.3%,2.5%,?,-12.6%,7.9%
CC/C=C\C/C=C\C/C=C\C/C=C\C/C=C\CCCC(=O)O,.,.,.,?,?,7.3%
COc1cccc(NC(=O)c2ccc(S(=O)(=O)NCc3cccnc3)cc2)c1,50.3,-9.7%,-27.1%,?,?,.
COc1cc(OC)c(NC(=S)Nc2cc(Cl)cc(Cl)c2)cc1Cl,-91.5*,?,12.3%,?,?,2.6%
Cc1ccc2c(=O)c(C(=O)c3cccc(Cl)c3)cn(CC(=O)NC3CCCCC3)c2n1,.,14.8%,8.7%,-17.3%,-6.1%,2.6%
CCNC(=O)C1CCCN(Cc2ccc(C(=O)OCC)cc2)CC1 (stereo not drawn),10.6,-13.3%,7.4%,-9.5%,-4.4%,.
C=CCN1C(=O)/C(=N/n2cnnc2)c2ccccc21,58.1,0.0%,-1.9%,5.8µM*,4.61µM*,2.0%
SMILES,IL-1B inflam inh,TGFb SMAD3 inh,HepG2 tox,DT40 TDP1 CPT,TDP1 cell noCPT,TDP1 block
CC(C)(C)OC(=O)N1CCC(c2c(C(=O)N3CCN(C(=O)c4ccco4)CC3)cnn2-c2cccc(Cl)c2)CC1,-16.7,?,-19.2%,?,?,4.3%
COc1ccccc1C(=O)NC(=O)COC(=O)c1ccc(Br)o1,10.5,11.2%,2.4%,-1.3%,-5.2%,-0.3%
CCOC(=O)/C(C#N)=C\c1cn(C)c2ccccc12,2.0,3.3%,-1.0%,24.8%,-10.7%,1.2%
COc1ccccc1NC(=O)CSc1oc(-c2cccs2)nc1S(=O)(=O)c1ccc(Br)cc1,.,-2.2%,-21.9%,23.1µM*,?,2.9%
NNC(=O)CNC(c1ccccc1)c1cc(Br)ccc1NC(=O)CCN1CCOCC1 (stereo not drawn),-0.9,-6.5%,-21.2%,23.1µM*,13µM*,-9.9%
Cc1cc(C)c(/C=C/c2onc(C)c2S(=O)(=O)N2CCC(C(=O)N3CCN(c4ccccc4)CC3)CC2)c(C)c1,.,2.6%,-2.8%,16.4µM*,13µM*,3.0%
CS(=O)(=O)c1ccc(C(=O)OCC(=O)NCc2cccs2)cc1[N+](=O)[O-],-97.0*,11.2µM*,-106.3%,5.8µM*,4.61µM*,0.6%
O=C(NNc1ccc([N+](=O)[O-])cc1)c1ccco1,15.2,2.1%,7.5%,-4.1%,18.5%,1.7%
O=C(NCc1ccccc1Cl)[C@H]1CCCN1C(=O)[C@H]1CCCN1C(=O)c1cccs1,-8.1,.,.,-14.9%,-5.7%,.
OC(COc1ccc2ccccc2c1Br)Cn1ccnc1 (stereo not drawn),-24.8,-22.2%,-3.4%,?,20.6µM*,11.4%
O=C(CCC(=O)OCC(=O)c1ccc([N+](=O)[O-])cc1)Nc1ccccc1Cl,4.5,18.4%,3.4%,18.4µM*,?,3.7%
CC(C)n1cc(/C(N)=N/O)c(=O)n(Cc2ccccc2)c1=O,4.9,15.4%,1.4%,0.1%,-2.3%,0.0%
COc1ccc(C)cc1NC(=O)C(c1ccccc1)N1CCN(CC(=O)NC2CC2)CC1 (stereo not drawn),2.5,-15.9%,-28.9%,?,?,-9.6%
CN(C(=O)c1ccc(NC(=O)Cc2ccc([N+](=O)[O-])cc2)cc1)C1CCCC1,-22.2,?,3.9%,13µM*,?,4.1%
